The values below come from PubChem BioAssay AID624417 (National Center for Advancing Translational Sciences (NCATS), 2012).

SMILES strings stand for the structures. Out of some 410,000 compounds screened, about 6,400 (1.6%) were called active. Inconclusive results (about 20%) are left out. The list comes from a sample in which actives are over-represented; it also holds similar structures and randomly drawn compounds. A call without a number means that no potency is given here. A number with no mark means an inactive call. Calls come from the whole dose curve; as a rule, active = well fitted inhibition curve with a large enough effect; inconclusive = small, poorly fitted or top-dose-only effect; inactive = no such curve, though single readings can be large or run the other way.
Potency is the fitted concentration of half-maximal effect.

For this assay, the target named is Glucagon-like peptide 1 receptor (Homo sapiens) (UniProt P43220). Briefly: qHTS of GLP-1 Receptor Inverse Agonists (Inhibition Mode). Note: nearly all actives have a fitted effect of over 55% in size. To be noted: HEK293 GLP-1R CRE-luciferase, luminescence, 24 h, GLP-1R form is constitutively active; series mostly up to 38.3 µM. In short, it runs like this: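 qHTS in 1536-well format: reporter HEK293 cells expressing constitutive GLP-1R activity in DMEM + 10% Nu serum, 24 hr with compounds at 37 deg C, luminescence read after 12 min with detection reagent.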
Sequence of Glucagon-like peptide 1 receptor (Homo sapiens) (P43220 whole entry, looked up): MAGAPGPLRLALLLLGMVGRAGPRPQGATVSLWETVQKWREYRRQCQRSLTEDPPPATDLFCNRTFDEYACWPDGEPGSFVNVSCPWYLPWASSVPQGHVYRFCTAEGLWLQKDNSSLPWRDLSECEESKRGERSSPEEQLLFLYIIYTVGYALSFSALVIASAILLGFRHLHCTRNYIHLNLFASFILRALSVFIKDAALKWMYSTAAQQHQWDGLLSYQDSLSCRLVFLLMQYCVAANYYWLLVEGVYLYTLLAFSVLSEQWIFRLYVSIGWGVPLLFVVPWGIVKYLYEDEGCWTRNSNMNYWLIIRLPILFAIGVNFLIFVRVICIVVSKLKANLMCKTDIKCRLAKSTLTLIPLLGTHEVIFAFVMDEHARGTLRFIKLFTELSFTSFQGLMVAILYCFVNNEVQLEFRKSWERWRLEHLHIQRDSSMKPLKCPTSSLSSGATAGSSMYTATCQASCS
As to `COc1ccc(C(=O)N2CCCCC2c2cc(C(=O)Nc3ccccc3)no2)cc1` (centres undefined), the Potency is 10 µM (active). As for `COc1ccccc1NC(=O)C(CC(=O)O)Cc1cc(C)cc(C)c1` (centres undefined), the Potency entry was “inactive”.

Regarding `O=S1(=O)CC(N2CCN(CCO)CC2)CN1C1CCCC1` (centres undefined), the Potency result is “inactive”. Regarding `O=C1c2ccccc2C(c2nc3ccccc3[nH]2)N1c1ccccc1` (centres undefined), the Potency entry is “inactive”. On the same count and under the same terms, next, `CC1CCc2c(nc3ncnn3c2Nc2ccc(OC(F)(F)F)cc2)C1` (centres undefined): 11.2 µM (active); `CCN1C[C@@H]2[C@@H]3C(=O)N(Cc4ccccc4)C(=O)[C@@H]3[C@](C)(C1=O)N2C(=O)c1ccc(C(C)(C)C)cc1`: “inactive”; `OC(c1ccc(Cl)c(F)c1)c1ncc(-c2ccccc2Cl)[nH]1` (centres undefined): “inactive”. Same read-out and setting: next, `Oc1ccc(-c2nnc(Nc3ccccc3)c3ccccc23)cc1`: “inactive”; `O=C(Nc1cc(F)ccc1F)c1ccc2c(=O)n3c(nc2c1)CCC3`: “inactive”; `CCN1C(=O)[C@H]2[C@@H](c3ccc(C(F)(F)F)cc3)N[C@]3(CCCN(Cc4ccc(Br)cc4)C3=O)[C@H]2C1=O`: 12.6 µM (active). For `Cn1c(=O)c2cc(NC(=O)NCCc3cccs3)ccc2n1Cc1cccc(C(F)(F)F)c1`, the Potency result is “inactive”. As for `COc1ccc(NC(=O)COC(=O)C2COc3ccccc3O2)cc1` (centres undefined), the Potency entry was “inactive”.

As for `CN(C)CCCN(C(=O)c1ccc(S(=O)(=O)N2CCCCCC2)cc1)c1nc2ccc(Br)cc2s1`, the Potency is 3.55 µM (active). On the same count and under the same terms, the same measure for `O=[N+]([O-])c1ccc(C(S(=O)(=O)Cc2ccccc2)S(=O)(=O)Cc2ccccc2)cc1`: “inactive”; for `CCCCCCSc1ccc([C@@H]2[C@@H]3C(=O)N(CC)C(=O)[C@@H]3[C@]3(C(=O)OC)CCCCN23)cc1OC`: 11.2 µM (active); for `Cc1nnsc1C(=O)Nc1cccc(Cl)c1C`: “inactive”. Same read-out and setting: next, `CC(=O)c1ccc(Nc2nc(C(N)c3ccccc3Cl)cs2)cc1` (centres undefined): “inactive”; `OC[C@@H]1CN(Cc2ccc3c(c2)OCO3)C[C@H](n2cnc3c(NCc4ccco4)ncnc32)O1`: “inactive”. The same measure, in the same setting: next, `CCc1ccccc1NC(=O)NCCN1CCCCC1`: “inactive”.

Take `CCn1ccnc1CN1CCCC(C(=O)c2ccc3c4c(cccc24)CC3)C1` (centres undefined): the Potency is 11.2 µM (active).

Consider `COC(=O)N/N=C/c1cn(CCCOc2ccc(C)cc2)c2ccccc12`, for which the Potency was 8.91 µM (active). Same read-out and setting: the same measure for `C[C@H](CO)N1C[C@H](C)[C@@H](CN(C)S(=O)(=O)c2ccc(F)cc2)OCc2cnnn2CCCC1=O`: “inactive”; for `COc1ccc(Cl)cc1NC(=O)CSc1nc2ccccc2c2nc(-c3ccccc3)nn12`: “inactive”. Consider `NC(=O)Cn1cc(/C=N\NS(=O)(=O)c2ccccc2)c2ccccc21`, for which the Potency result was “inactive”.

As for `COc1ccc(NS(=O)(=O)c2cc(NC(=O)/C=C/c3cc(OC)c(OC)c(OC)c3)ccc2N2CCCCC2)cc1`, the Potency entry is “inactive”.

`CC(OC(=O)c1ccc(NC(=O)CC#N)cc1)C(=O)Nc1ccc(S(=O)(=O)N2CCCC2)cc1` (centres undefined): the Potency entry was “inactive”. In the case of `O=C(NCC(F)(F)F)c1ccc(S(=O)(=O)NCCc2ccc3c(c2)OCCO3)cc1`, the Potency result was “inactive”. On the same count and under the same terms, next, `CC(C)C[C@H]1CNC(=O)C(=O)N1C[C@H]1CCCN1C[C@H](Cc1ccc(O)cc1)N1C[C@H](CC(C)C)N(CC2CCCCCC2)C(=O)C1=O`: “inactive”; `CCN(CC)P(=O)(Nc1ccc(SC(F)F)cc1)c1ccc(N(C)C)cc1NC(=O)c1ccco1` (centres undefined): 2.51 µM (active); `CC1C(=O)N(Cc2cn(Cc3ccco3)nn2)CCS(=O)(=O)N1Cc1ccc(-c2cccc(CO)c2)cc1` (centres undefined): “inactive”. Same read-out and setting: the same measure for `CCCCNC(=O)c1nc(C2CCN(S(=O)(=O)c3ccc(F)c(F)c3)CC2)oc1-c1cccc(C(F)(F)F)c1`: “inactive”; for `CCCc1c(C)nc2scc(-c3ccc(Cl)cc3)n2c1=O`: “inactive”. On the same count and under the same terms, the same measure for `CC(C)n1c(SCC(=O)Nc2ccccc2N2CCCCC2)nc2c1c(=O)n(C)c(=O)n2C`: “inactive”. Turning to `O=C(OCc1cn([C@@H]2C[C@H](c3ccc(Cl)cc3)N(Cc3cccs3)C[C@H]2O)nn1)c1ccccc1`, the Potency entry was “inactive”. As for `COc1cccc(-c2cc(NC(C)=O)c3ncc(-c4cccc(C(C)=O)c4)n3c2)c1`, the Potency entry was “inactive”. The same measure, in the same setting: next, `CN1CCn2cnc(C(=O)NCC(=O)OC(C)(C)C)c2C1=O`: “inactive”; `CN1/C(=c2/s/c(=C3/C(=O)N(c4ccccc4)NC3=Nc3ccccc3)n(C)c2=O)C(C)(C)c2ccccc21`: 1.41 µM (active).

On to `COc1ccc(-c2cc(NC=O)c3ncc(-c4ccccc4)n3c2)cc1OC`, for which the Potency result was “inactive”. With `O=C(c1[nH]ncc1-c1ccc(Cl)cc1)C1CO1` (centres undefined), the Potency was 11.2 µM (active). The same measure, in the same setting: next, `CCc1cccc(NC(=O)CSc2nccn2C)c1`: “inactive”; `COc1ccc(-c2cn3cccnc3n2)cc1`: “inactive”; `COc1ccc(C2=Nc3ccccc3NC(=O)C2N(C(=O)c2cc3ccccc3[nH]2)c2ccccc2)cc1` (centres undefined): “inactive”.

Turning to `O=C(Nc1ccccc1)c1ccccc1Br`, the Potency entry is “inactive”. On the same count and under the same terms, next, `CCCCCOc1ccc(CSC2=NCCN2)cc1[N+](=O)[O-]`: 3.98 µM (active); `CC1(C)CN(Cc2cccnc2)C(=O)[C@H]1CC(=O)Nc1ccc(Br)cc1`: “inactive”; `Cc1noc(C)c1S(=O)(=O)N(C)C[C@H]1OCCCC[C@@H](C)Oc2ccc(NC(=O)CCCN(C)C)cc2C(=O)N([C@H](C)CO)C[C@@H]1C`: “inactive”.

Regarding `CCCCNC(=O)C[C@@H]1C[C@@]2(C(=O)OCC)CCC=C2N(Cc2ccco2)C1=O`, the Potency result is “inactive”. In the case of `O=C(CNS(=O)(=O)c1cccc(C(F)(F)F)c1)Nc1ccccc1F`, the Potency entry was “inactive”. As to `COc1ccc(C(=O)NCCCN2CCOCC2)cc1Br`, the Potency result was “inactive”.

As to `CN(Cc1c(F)cccc1Cl)C(=O)COC(=O)Cn1cnc2ccccc2c1=O`, the Potency result is “inactive”. The same measure, in the same setting: the same measure for `Cc1ccc(C(C)C)cc1OCCN1CCCC1`: “inactive”. Same read-out and setting: next, `Brc1ccc2nc(-c3ccccc3)c(Cc3ccccc3)n2c1`: “inactive”; `O=C1Nc2ccccc2-n2nnnc2C1N1CCN(c2cccc(C(F)(F)F)n2)CC1` (centres undefined): “inactive”. The same measure, in the same setting: the same measure for `CCN1C(=O)[C@H]2[C@@H](c3ccc(C)cc3)N3C(=O)N(c4cccc(Br)c4)C(=O)[C@@]3(CC)[C@H]2C1=O`: “inactive”; for `O=C(NCc1cccnc1)c1cc(C2CCCCN2C(=O)CCc2ccccc2)on1` (centres undefined): “inactive”; for `COc1ccc(-c2cn3ccc(C)cc3n2)cc1`: 6.31 µM (active).

Regarding `O=C(COC(=O)CSc1ccccc1)Nc1ccc(F)cc1F`, the Potency result is “inactive”. The same measure, in the same setting: next, `CCc1c(N=O)c(-c2ccccc2)n(O)[n+]1[O-]`: “inactive”.

Take `Cc1ccc(-c2cn3cc(C)ccc3n2)cc1`: the activity change, negative = inhibition is -14.4% [at 0.307 µM]. Take `CC(C)c1cc(C(=O)N/N=C/C(Br)=C/c2ccccc2)n[nH]1`: the Potency is 8.91 µM (active). Same read-out and setting: the same measure for `CC(C)(C)OC(=O)Nc1ccc([C@@H](NC(=O)OC(C)(C)C)C(=O)OC(C)(C)C)cc1`: “inactive”; for `c1ccc(Cc2c(-c3ccco3)nc3c4ccccc4ccn23)cc1`: “inactive”. Still for that read-out and setting: the same measure for `COc1ccc(CNC(=O)CN2C(=O)c3ccccc3S2(=O)=O)cc1`: “inactive”; for `C[C@@H]1CC2=C(C(=O)OC(C)(C)O2)[C@@H](C2CC2)O1`: “inactive”; for `CCc1noc(C)c1C(=O)Oc1ccc(N(C)S(=O)(=O)c2ccc(C)c(C)c2)cc1`: 12.6 µM (active). Still for that read-out and setting: the same measure for `CCc1ccccc1OCC(=O)Nc1nnc(C2CC2)s1`: “inactive”. As for `Cc1ccccc1OS(=O)(=O)c1cccc([N+](=O)[O-])c1`, the Potency result is “inactive”. Still for that read-out and setting: next, `CCN1CCN(CCNC(=O)c2ccc3c(c2)NC(=O)/C(=C\c2cccc(Cl)c2)S3)CC1`: “inactive”. Turning to `CC1(C(=O)Nc2ccc3c(c2)OCCO3)CSCC(=O)N1CCOc1ccccc1` (centres undefined), the Potency entry was “inactive”.
